Only some compounds are listed: those with a hit (about 1.5% of all), similar ones and a draw of the others.
Eya2 inh – inhibitors of human Eya2 phosphatase activity; O00167; Potency, µM (series often up to 76.9 µM), without a hit: top-dose activity, negative = inhibition, hits mostly inhibitors; recombinant Eya2, OMFP fluorescence dephosphorylation (OMFP is methylfluorescein phosphate); AID 488837; 330,000 compounds, 0.006% hits; also: potency is read from the fitted curve at half-maximal effect
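Eya2 (0.2 uM) preincubated 10 min at ambient with compound, then OMFP substrate added at 50 uM; 10 min reaction in 50 mM HEPES pH 7.5, 50 mM NaCl, 5 uM MgCl2, 0.05% BSA, 1 mM DTT. Fluorescence read at Ex 485/Em 525 nm.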
Six1-Eya2 blk – blocks human Six1 binding to Eya2; 360,000 compounds, 0.56% hits; AlphaScreen GST-Six1/His-Eya2 binding, biochemical; hits give low values; Q15475+O00167; activity change, % (no concentration beside the values); AID 651725; in the data active = activity change below about -65%; inconclusive = mostly about -30% to -63%
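Homogeneous AlphaScreen proximity assay pairing GST-Six1 with His-tagged Eya2 (added as 5X mix: 250 nM and 500 nM) in 50 mM Tris pH 8.0, 300 mM NaCl, 1 mM TCEP. Glutathione donor and nickel acceptor beads; 1 h, 37 °C, dark.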
TrxR1 substrate – is turned over as a substrate by rat TrxR1; O89049; AID 588456; 390,000 compounds, 0.01% hits; purified TrxR1 substrate turnover, NADPH consumption readout; Potency, µM (titrated, usually from 114 µM), for the others: at the top dose activity change, negative = substrate turnover; also: potency is read from the fitted curve at half-maximal effect; nearly all actives have a fitted effect of over 50% in size
Target sequence (O89049 whole entry, looked up): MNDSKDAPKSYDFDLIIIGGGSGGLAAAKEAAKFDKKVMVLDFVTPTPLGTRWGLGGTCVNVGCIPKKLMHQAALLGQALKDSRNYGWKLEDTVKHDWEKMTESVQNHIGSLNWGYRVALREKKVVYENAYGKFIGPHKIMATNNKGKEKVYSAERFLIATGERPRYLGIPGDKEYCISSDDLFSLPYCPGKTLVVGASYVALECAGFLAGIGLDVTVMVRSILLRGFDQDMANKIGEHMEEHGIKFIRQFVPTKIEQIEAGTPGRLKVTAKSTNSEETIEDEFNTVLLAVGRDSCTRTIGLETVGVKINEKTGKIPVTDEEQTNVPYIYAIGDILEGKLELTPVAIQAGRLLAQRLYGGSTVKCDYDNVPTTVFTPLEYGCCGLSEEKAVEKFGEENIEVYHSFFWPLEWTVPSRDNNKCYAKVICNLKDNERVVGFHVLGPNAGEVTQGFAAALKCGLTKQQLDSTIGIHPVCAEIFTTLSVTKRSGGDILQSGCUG
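Rat TrxR1, dispensed at 90 nM, was prereduced with 400 uM NADPH (final) for 5 min at ~22 deg C, then incubated with compound 15 min before 400 uM selenite. A first-read NADPH fluorescence drop versus no-compound background flagged substrates.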
TrxR1 inh – blocks rat thioredoxin reductase 1 | 390,000 compounds, 1% hits | recombinant rTrxR1, NADPH fluorescence consumption, selenite substrate | AID 588453 | O89049 | Potency, µM (highest dose often 114 µM), without a hit: at the highest dose activity change, negative = inhibition, most hits filed as inhibitors; also: potency is read from the fitted curve at half-maximal effect; nearly all actives have a fitted effect of over 65% in size
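Rat TrxR1 (90 nM in the dispensed reagent) was pre-reduced with 400 uM NADPH for 5 min at room temperature, then incubated with compound for 15 min. After 400 uM selenite was added, NADPH fluorescence (Ex 340/Em 450 nm) was followed for 8 min.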
CtBP-E1A blk – inhibitors of CtBP/E1A interaction. 340,000 compounds, 0.49% hits. AID 651724. activity change, % (test concentration not listed). AlphaScreen GST-E1A/His-CtBP binding, 1536-well; hits give low values; in the data active = activity change below about -65%; inconclusive = mostly about -30% to -63%
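GST-E1A and His-tagged CtBP (125 nM each as 5X stock) were preincubated with pin-transferred compound for 2 h at 37 °C in the dark, then glutathione donor and nickel acceptor beads were added for 1 h before AlphaScreen reading.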
GALK inhibitor – blocks human galactokinase activity; P51570; Purified GALK, Kinase-Glo residual ATP luminescence; Potency, µM (titrated, usually from 57.5 µM), inactives show at the top dose activity change, negative = inhibition, hits mostly inhibitors; 270,000 compounds, 0.007% hits; also: potency is read from the fitted curve at half-maximal effect
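Quantitative HTS: GALK 5 nM, ATP 35 uM, galactose 100 uM, 1 h room temperature, then luciferase-based ATP detection.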
Numbers without * were called inactive; ? = inconclusive; . = no result shown; [ ] = remark or other dose. Unless noted, calls follow the shape of the dose curve; as a rule, active = well fitted curve in the direction sought with a large enough effect; inconclusive = small, poorly fitted or top-dose-only effect, or another doubt; inactive = no such curve, though single readings can be large; an effect the other way counts as inactive or inconclusive. % is scaled to controls: 0 for no effect and ±100 for the full control effect.

SMILES | Eya2 inh | Six1-Eya2 blk | TrxR1 substrate | TrxR1 inh | CtBP-E1A blk | GALK inhibitor
O=[N+]([O-])C(/C=C(\Cl)[N+](=O)[O-])=C(N1CCCCC1)N1CCCCC1 | -1.7% | -13.4 | -19.1% | 20µM* | -12.5 | -2.4%
Cc1ccc(N2C(=O)CSC23C(=O)N(CC(=O)Nc2ccccc2F)c2ccccc23)cc1C (stereo not given) | . | . | 4.0% | 21.6% | . | .
CCOc1ccc(NC(=O)c2nc(S(=O)(=O)Cc3ccc(C)cc3)ncc2Cl)cc1 | . | . | -4.7% | ? | . | .
COC(=O)c1ccc(C2Nc3cccc4cccc(c34)N2)cc1 | -20.7% | -4.5 | 3.5%[57.1 µM] | 9.9%[57.1 µM] | 2.0 | 0.5%
Cc1cc(=S)cc(C)n1CCCO | -33.8% | -0.8 | -12.2% | 12.6µM* | -6.9 | 0.5%
COc1ccc(C(=O)C(CN2CCOCC2)c2ccccc2)cc1 (stereo not given) | 0.0% | 0.0 | 6.5% | -7.0% | -0.2 | -0.3%
CCc1cc(SC#N)cc(CC)c1NC(=O)CCl | 3.3% | -17.9 | -10.2% | 25.1µM* | -16.4 | .
CCOC(=O)c1ccc(NC(=O)CCCn2c(=O)c3cccn3c3cccnc32)cc1 | . | . | 3.9% | 19.2% | . | .
CCOc1ccc(NC(=O)c2nc(S(=O)(=O)Cc3ccccc3F)ncc2Cl)cc1 | . | . | 6.6% | 1.78µM* | . | .
CCc1cnc2c(c1SCC(=O)Nc1ccc(C(=O)OC)cc1)c(=O)n(C)c(=O)n2C | . | . | 2.5%[57.1 µM] | 18.4%[57.1 µM] | . | .
COc1cc2[nH]cc(C(=O)NCc3cccs3)c(=O)c2cc1OC | . | ? | 18.7% | 21.3% | -72.6* | .
O=C(O)c1ccc(-c2ccc(-c3ccccc3)cc2)s1 | -4.5% | . | . | . | . | 0.3%
Cc1ccc(S(=O)(=O)CCC(=O)c2ccc(O)cc2O)cc1 | -14.5% | 7.7 | -4.8% | 7.08µM* | 2.9 | -6.4%
O=c1c(Cl)c(Cl)cnn1-c1ccccc1 | -13.5% | -4.5 | 4.8% | 14.1µM* | 6.4 | -2.4%
O=C(/C=C/c1ccco1)N(Cc1ccc(Cl)cc1)C1CCS(=O)(=O)C1 (stereo not given) | 16.6% | -8.8 | 4.9% | 25.1µM* | -12.8 | -1.0%
COc1ccc(C2(C(=O)c3ccccc3)C(=O)c3ccccc3C2=O)cc1 | -0.9% | -1.9 | 3.0% | 2.24µM* | . | 3.5%
CCOc1ccc(C(c2c(O)nc(SC)n(C)c2=O)c2c(O)nc(SC)n(C)c2=O)cc1 | 22.5% | -0.8 | 8.8% | 8.91µM* | 5.2 | -0.3%
N#Cc1nccnc1S(=O)(=O)c1cccs1 | -10.9% | -8.5 | 8.8%[57.1 µM] | 0.316µM* | -1.5 | .
COc1cc(C#Cc2c(-c3ccccc3)n(C)c3ccccc23)cc(OC)c1 | 0.4% | 29.0 | 35.8% | 44.7µM* | 29.4 | .
COc1ccc(CN2C(=O)N(c3ccccc3)C(=O)C2c2ccccc2)cc1COc1ccc(NC(C)=O)cc1 (stereo not given) | . | . | -0.3% | -6.7% | . | .
CC1CCN(Cc2c(O)ccc3c(=O)c(Oc4ccccc4Cl)c(C(F)(F)F)oc23)CC1 | . | . | -5.5% | 0.9% | . | .
CCCCOc1ccc(C(C)NC(=O)c2cccc(Nc3nc4ccccc4n4nnnc34)c2)cc1 (stereo not given) | . | . | 73.3% | ? | . | .
O=C(NC1CCCCC1)C(c1cccnc1)N(C(=O)CCl)c1cccc(Cl)c1 (stereo not given) | -12.3% | 2.1 | -2.3% | 6.31µM* | 9.6 | -3.5%
O=C(CSc1n[nH]c(-c2ccccc2)n1)Nc1ncccn1 | -4.8% | -7.1 | 8.7% | 0.8%[57.1 µM] | 2.4 | -2.0%
CC1=C/C(=N\Nc2ccccc2[N+](=O)[O-])CC(C)(C)C1 | -4.7% | -69.2* | -2.5% | 7.2% | -68.0* | 1.6%
SMILES | Eya2 inh | Six1-Eya2 blk | TrxR1 substrate | TrxR1 inh | CtBP-E1A blk | GALK inhibitor
CC1Cc2ccccc2C[N+]1(C)CC(=O)c1ccc(I)cc1 (stereo not given) | . | . | -2.9% | -8.5% | . | .
COc1cc2nc(NC3CCN(Cc4ccccc4)CC3)nc(N3CCCN(C)CC3)c2cc1OC | . | . | 25.7% | -10.9% | . | .
Cc1ccc(N2C(=O)CC(Sc3ncn[nH]3)C2=O)cc1C (stereo not given) | -23.2% | -0.2 | 8.1% | ? | -1.8 | -1.8%
Cc1ccc(C)c(CNC(=O)c2sc3ncnc(N(C)C4CCCCC4)c3c2C)c1 | . | . | -10.2%[57.1 µM] | 3.3%[57.1 µM] | . | .
CC(=O)Nc1ccc(Sc2ccc([N+](=O)[O-])o2)cc1 | . | -8.3 | -0.6% | 4.47µM* | -14.7 | .
COc1cc(/C=C(\C#N)c2[nH]nc(N)c2C#N)cc(OC)c1O | 20.6% | ? | 1.3%[57.1 µM] | -1.2%[57.1 µM] | -66.8* | 2.8%
Cc1cccc(C(=O)Nc2cccc(OCc3cc(=O)n4ccccc4n3)c2)c1 | . | . | -1.9%[57.1 µM] | 16.0%[57.1 µM] | . | .
O=C(CCl)NNC(=O)c1c(O)c2ccccc2[nH]c1=O | 9.9% | -23.4 | 2.3% | -8.7% | -19.2 | .
COc1cc(NCCCCCCN)c2ncccc2c1OC | . | ? | -8.0%[57.1 µM] | -17.1% | -70.9* | .
O=C(Nc1nc2ccc(F)cc2s1)c1nc(S(=O)(=O)Cc2ccccc2F)ncc1Cl | . | . | 3.4% | ? | . | .
O=C1C(NS(=O)(=O)c2cccs2)=C(N2CCN(Cc3ccccc3)CC2)C(=O)c2ccccc21 | -5.2% | -71.7* | -7.1% | 14.7% | . | -1.4%
C/C=C1\COC(C(=O)NCc2ccccc2)(C(F)(F)F)C=C1C=C(C)C (stereo not given) | . | 6.2 | 0.3% | 3.16µM* | 4.2 | .
COCc1cc(C)nc2c1C(=O)NC(c1ccc(C)cc1)N2Cc1ccccc1 (stereo not given) | . | . | 4.4%[57.1 µM] | 13.5%[57.1 µM] | . | .
CCC(=O)N1N=C(c2cccs2)CC1c1ccc(C)cc1 (stereo not given) | 2.3% | 5.0 | 7.3% | 12.7% | . | .
COc1cc(C2Nc3cccc4cccc(c34)N2)cc(OC)c1O | -14.2% | -10.3 | 10.6% | 15.8µM* | 8.4 | -2.5%
